This passage reports max response, negative = inhibition and Potency results from PubChem BioAssay AID720504 (National Center for Advancing Translational Sciences (NCATS), 2013).

The whole screen tested about 360,000 compounds, of which about 10,000 (2.8%) were called active. About 4% were inconclusive and are not listed. The call rests on the fitted dose curve; in most records, active means well fitted inhibition curve with a large enough effect; inconclusive means small, poorly fitted or top-dose-only effect; inactive means flat fitted curve, though single readings scatter. The sample as a whole holds a higher share of actives than the screen did.
On the % scale 0 is the no-effect control and ±100 the full control effect; potency means the concentration at half of the fitted maximal effect.

In this test the target is Serine/threonine-protein kinase PLK1 (Homo sapiens) (UniProt P53350). As to the kind of experiment: qHTS for Inhibitors of PLK1-PDB (polo-like kinase 1 - polo-box domain): Primary Screen. Further: nearly all actives have a fitted effect of over 65% in size. On max response, negative = inhibition: series mostly up to about 57 µM. The settings on record: Plk1 PBD binding of FITC phosphopeptide, fluorescence polarization. In general terms: qHTS replaces the single test concentration by a dilution series.
Sequence of Serine/threonine-protein kinase PLK1 (Homo sapiens) (P53350 whole entry, looked up, the tested form may be a part): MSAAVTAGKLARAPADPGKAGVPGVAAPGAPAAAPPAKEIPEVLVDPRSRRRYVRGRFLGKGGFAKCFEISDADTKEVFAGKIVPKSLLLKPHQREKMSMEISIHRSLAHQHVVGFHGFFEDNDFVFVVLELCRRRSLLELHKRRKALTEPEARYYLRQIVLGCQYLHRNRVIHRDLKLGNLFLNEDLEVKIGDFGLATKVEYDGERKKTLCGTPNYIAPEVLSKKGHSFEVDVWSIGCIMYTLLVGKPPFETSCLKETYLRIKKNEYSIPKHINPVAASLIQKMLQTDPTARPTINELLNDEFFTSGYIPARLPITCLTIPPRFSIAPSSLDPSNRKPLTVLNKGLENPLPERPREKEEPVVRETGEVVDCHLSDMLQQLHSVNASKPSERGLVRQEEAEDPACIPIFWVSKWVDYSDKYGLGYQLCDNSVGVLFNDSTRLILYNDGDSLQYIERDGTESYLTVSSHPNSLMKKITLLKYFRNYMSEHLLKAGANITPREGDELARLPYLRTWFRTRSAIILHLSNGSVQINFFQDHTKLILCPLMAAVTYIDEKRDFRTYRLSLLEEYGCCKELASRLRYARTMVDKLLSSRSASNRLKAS
Turning to `COc1ccc(NC(=O)c2cc(=O)[nH]c3ccccc23)cc1S(=O)(=O)N1CCOCC1`, the max response, negative = inhibition was -1.4% (inactive).
As to `C=CCOc1ccc(/C=C2\SC(=S)N(CCC(=O)O)C2=O)cc1`, the Potency is 26.7 µM (active).
As for `Cc1noc(C)c1CCC(=O)N1CCCC(CO)(Cc2ccccc2)C1` (stereo not given), the max response, negative = inhibition is -15.4% (inactive).
On the same count and under the same terms, the value for `CCCCCCNC(=O)O[C@]12C[C@@H](C(=O)OC)[C@@H](C(=O)OC)C[C@@]1(O)CN(S(=O)(=O)c1ccc(C)cc1)C2` was -1.62% (inactive); that for `O=C(OCC(=O)N1CCCCCC1)c1cccc(Cl)c1Cl` was -1.69% (inactive).
Consider `CCCS(=O)(=O)NC(=O)C1(C)CCCN(C(=O)c2ccnc(Cl)c2)C1` (stereo not given), for which the max response, negative = inhibition is 3.92% (inactive).
The same measure, in the same setting: the value for `Cc1ccc(C(=O)/C=C/Nc2ccc(S(=O)(=O)Nc3onc(C)c3C)cc2)cc1` was -13.9% (inactive).
With `O=C1CSC(=S)N1c1ccc(Cl)c(Cl)c1`, the Potency is 26.7 µM (active).
In the case of `CCc1c(C)[nH]c(=S)c(C#N)c1C`, the Potency was 29.9 µM (active).
As for `COc1ccc(C(=O)NNC(=O)c2cc(C)[nH]n2)cc1`, the max response, negative = inhibition is -5.72% (inactive).
For `COC(=O)[C@@]1(Sc2ccc(C)cc2)CC(=O)N(c2cccc(SC)c2)[C@@H]1c1ccccc1`, the max response, negative = inhibition was -14.8% (inactive).
Same read-out and setting: the same measure for `C[C@H]1CN([C@@H](C)CO)S(=O)(=O)c2ccc(-c3cccc(F)c3)cc2O[C@@H]1CN(C)C`: 2.78% (inactive); for `O=C(NC(c1ccc(-c2ccccc2)cc1)c1cnccn1)C1CCN(CCOc2ccc(Cl)cc2Cl)CC1` (stereo not given): -2.44% (inactive); for `CC(C)Cn1cc(-c2cncc3nccn23)cn1`: -13.4% (inactive).
Consider `O=C(c1ccc(Oc2ccc(Cl)cc2)c([N+](=O)[O-])c1)N1CCCC1`, for which the max response, negative = inhibition was -8.04% (inactive).
In the case of `O=[N+]([O-])c1ccc(N=Cc2c(O)ccc3ccccc23)cc1`, the Potency was 29.9 µM (active).
On to `CCOC(=O)c1cc2n(c1N)-c1ccccc1C2=O`, for which the Potency was 2.67 µM (active).
On to `COC(=O)c1nc(NC(=O)c2ccccc2)n[nH]1`, for which the Potency is 26.7 µM (active).
For `COC(=O)c1nc(NC(=O)c2ccc(F)cc2)n[nH]1`, the Potency was 15 µM (active).
As to `Cn1c2c(c(=O)n(C)c1=O)C(c1cccc(F)c1)C(C#N)=C(N)O2` (stereo not given), the max response, negative = inhibition is -22.7% (inactive).
Still for that read-out and setting: the same measure for `Cc1ccc(NC(=O)C2CCCN2S(=O)(=O)c2cccc3cccnc23)c(C)c1` (stereo not given): -3.33% (inactive); for `COc1ccccc1NC(=O)C1=C(C)NC(=O)NC1c1ccc(C)s1` (stereo not given): -4.66% (inactive); for `O=C(OC1CC2CC1[C@H]1CCCCN1C2=O)N1CCOCC1` (stereo not given in full): -1.86% (inactive).
Consider `CN(C)CCNC(=O)c1cccc(-c2cnc3c(NC=O)cc(-c4cccc(C(F)(F)F)c4)cn23)c1`, for which the max response, negative = inhibition is -13.6% (inactive).
Same read-out and setting: the value for `CCN1C(=O)[C@@H]2[C@@H]3CN(S(=O)(=O)c4ccccc4C)[C@@H](c4ccc(Cl)cc4)[C@@H]3C(=O)C[C@@H]2C1=O` was -4.29% (inactive); that for `CCn1c(/C=N/NC(=O)c2ccc(OC)cc2)nc2ccccc21` was 1.71% (inactive).
As for `O=C(Nc1cccc2ccccc12)NC1CC1`, the max response, negative = inhibition is -14.1% (inactive).
Take `CN1OC[C@@H]2CN(S(=O)(=O)c3cccc4ccccc34)[C@H](c3ccc(N4CCCCC4)cc3)C[C@@H]21`: the max response, negative = inhibition was -17.2% (inactive).
For `CCOc1c(Br)cc(/C=C2\C(=O)N(CCC#N)N=C2C)cc1OC`, the Potency is 1.06 µM (active).
On to `CCCOc1ccc(C2C(C(=O)c3ccc(C)o3)=C(O)C(=O)N2CCCn2ccnc2)cc1` (stereo not given), for which the Potency was 23.8 µM (active).
On to `Cc1ccc(NC(=O)COC(=O)CN2CCSC2=O)cc1F`, for which the max response, negative = inhibition was 3.55% (inactive).
For `OCCN1CCN(C(=S)c2ccc(-c3ccccc3)cc2)CC1`, the Potency is 4.74 µM (active).
`CCCNC(=O)C1(C)CCN(Cc2csc(-c3ccc(Cl)cc3)n2)C1` (stereo not given): the max response, negative = inhibition is -6.86% (inactive).
Same read-out and setting: the value for `COc1cc(/C=C/C(=O)Nc2ccc(OC)c(S(=O)(=O)N3CCOCC3)c2)ccc1OCC#N` was -0.928% (inactive).
With `COc1cccc(CNS(=O)(=O)c2ccc3c(c2)CC(C)N3C(=O)C2CCC2)c1` (stereo not given), the max response, negative = inhibition is -3.29% (inactive).
Still for that read-out and setting: the value for `O=C(Nc1cccc(Cc2ccccc2)c1)Nc1ccc2nc([C@@H]3O[C@H](CO)[C@@H](O)[C@H](O)[C@H]3O)[nH]c2c1` was -5.78% (inactive); that for `CCOc1cc(/C=N/NC(=O)c2ccncc2)cc(Br)c1O` was -2.72% (inactive); that for `CCOc1ccc(CCN2C(=S)N([C@@H](CC(C)C)CN3CCC[C@@H]3CN3C(=S)NC[C@@H]3Cc3ccc(O)cc3)C[C@@H]2CC(C)C)cc1` was 5.19% (inactive).
Take `CCOc1cc(/C=N/n2cnnc2)c(Br)cc1O`: the max response, negative = inhibition is -5.37% (inactive).
As for `CCOC(=O)CNc1nc(Cl)nc(Nc2ccccc2)n1`, the Potency is 21.2 µM (active).
`COc1ccc(NC(=O)C(NC(C)=O)C(=O)NCc2ccccc2Cl)cc1` (stereo not given): the Potency was 15 µM (active).
Consider `Cc1ccc(C)c(C(O)c2ncc(-c3cccc4ccccc34)[nH]2)c1` (stereo not given), for which the max response, negative = inhibition is -3.49% (inactive).
Same read-out and setting: the value for `Cc1c(Br)cc(C(=O)N2CCCCCC2)c(C)c1C` was -5.8% (inactive); that for `CC(=O)c1cccc(NC(=O)c2cc(C)nn2-c2ccccc2)c1` was 5.02% (inactive); that for `Cc1ccc(S(=O)(=O)N2[C@@H](Cc3ccccc3)CO[C@H]2CC(=O)OCc2ccccc2)cc1` was 0.144% (inactive).
For `COc1ccc(OC)c(CNC(=O)Cn2nc(C)c3c(C)n(-c4ccc(C)cc4)nc3c2=O)c1`, the Potency is 26.7 µM (active).
Take `CN(C)C(=O)c1cccc(-c2cnc3sc(NCc4ccc5c(c4)OCO5)nn23)c1`: the max response, negative = inhibition was -3.28% (inactive).
Still for that read-out and setting: the value for `CC(C)(C)C(=O)CSc1nc2ccccc2o1` was -18% (inactive); that for `COc1cc2ccc(C(C)=O)c(O)c2cc1OC` was -1.98% (inactive).
In the case of `Cc1c(C(=O)c2cccc([N+](=O)[O-])c2)c2ccccn2c1CCC#N`, the max response, negative = inhibition is -8.17% (inactive).
The same measure, in the same setting: the same measure for `CCOC1=C2[C@H]([C@H]3C(=O)N(c4ccccc4)C(=O)[C@H]3C1)[C@@H](c1ccccc1)N(S(=O)(=O)c1ccc(C)cc1)[C@H]2c1ccccc1`: 1.42% (inactive); for `NS(=O)(=O)c1ccc(NC(=S)N2CCCC2)cc1`: -13.8% (inactive); for `CC1(C(=O)NCc2ccco2)Cc2c(-c3ccc4c(c3)OCO4)ccnc2O1` (stereo not given): -5.07% (inactive).
With `COC(=O)C1(C(=O)OC)C/C=C\CN(S(=O)(=O)c2ccccc2[N+](=O)[O-])CCC1`, the max response, negative = inhibition is 3.46% (inactive).
As to `O=C(Nc1ccc(N2CCCC2=O)cc1)c1cncc(Br)c1`, the max response, negative = inhibition was 6.3% (inactive).
Still for that read-out and setting: the value for `OC[C@@H]1CN(C2CCCC2)C[C@H](n2cnc3c(NC4CCC4)ncnc32)O1` was -3.48% (inactive); that for `Cc1cc(C)n2c(NCc3ccccc3)c(CC(C)C)nc2n1` was 4.6% (inactive).
Take `COCCCNC(=O)CN1CCN(Cc2ccccc2Cl)C1=O`: the max response, negative = inhibition is -7.04% (inactive).
Still for that read-out and setting: the same measure for `Cc1ccc(CCNC(=O)CN2C(=O)CSc3ccc(S(=O)(=O)N4CCOCC4)cc32)cc1`: -9.68% (inactive).
`O=S(=O)(NCc1ccccc1)c1ccc(S(=O)(=O)N2CCCC2)cc1`: the Potency is 26.7 µM (active).
Consider `CC(=O)Nc1cccc(-c2cc3nc(NCc4cccnc4)n(C)c(=O)c3s2)c1`, for which the max response, negative = inhibition was -0.405% (inactive).
Still for that read-out and setting: the value for `CCOC(=O)c1cc(-c2sc(NC(=O)c3ccccc3)nc2C)n(-c2ccc(Br)cc2)n1` was -6.87% (inactive).
As for `COc1ccc(C2CC(c3cccs3)=NN2C(=O)CCC(=O)O)cc1OC` (stereo not given), the Potency is 23.8 µM (active).
Take `COC(=O)c1ccccc1SC1CC(=O)N(c2cccc(C)c2)C1=O` (stereo not given): the max response, negative = inhibition is -24.8% (inactive).
In the case of `Cn1c(=O)c([N+](=O)[O-])c(Oc2ccccc2)c2ccccc21`, the Potency is 23.8 µM (active).
Take `CN(Cc1ccccc1F)C(=O)C(Cc1ccccc1)NC(=O)c1ccccc1` (stereo not given): the max response, negative = inhibition was -7.43% (inactive).
On to `Cc1nc(C(=O)N2CCCC(C(=O)c3ccc(Cl)cc3)C2)cs1` (stereo not given), for which the Potency was 26.7 µM (active).
Take `COc1cc(C=O)ccc1Oc1nnnn1-c1ccccc1`: the max response, negative = inhibition is -3.25% (inactive).
On the same count and under the same terms, the value for `CCOc1cc(C)ccc1OCc1nnc(SCC(=O)Nc2cccc(C(=O)O)c2)n1-c1ccccc1` was -7.97% (inactive).
Still for that read-out and setting: the same measure for `CC1COc2ccccc2N1C(=O)c1ccc(F)cc1` (stereo not given): -6.97% (inactive).
With `Cc1ccccc1C#CC1=CC(=O)CC(C)(C)C1`, the max response, negative = inhibition is -11.2% (inactive).
As to `CCCCOC(=O)CNc1nnc(SCC(=O)OCC)[nH]c1=O`, the Potency was 13.4 µM (active).
Turning to `CCCCCc1c(Cc2ccccc2)ncn1CCc1ccccc1OC`, the max response, negative = inhibition was -12.9% (inactive).
On the same count and under the same terms, the same measure for `Cc1cc(O)ccc1-c1cc(C(=O)NCc2cc(C(F)(F)F)cc(C(F)(F)F)c2)[nH]n1`: 3.49% (inactive).
Still for that read-out and setting: the same measure for `Cc1ccc(S(=O)(=O)CC(=O)Nc2sc(C)c(C)c2C(N)=O)cc1`: -9.45% (inactive).
Take `COc1ccc(N(CC(=O)Nc2cc(OC)ccc2OC)S(=O)(=O)c2c(C)noc2C)cc1`: the max response, negative = inhibition was 2.36% (inactive).
The same measure, in the same setting: the value for `Cn1c(Cn2nnc3ccccc32)nnc1SCC(=O)c1ccccc1F` was -9.05% (inactive).
Regarding `Cc1cc(C)c2nc(-c3cccnc3)cc(C(=O)Nc3ccc(S(=O)(=O)Nc4onc(C)c4C)cc3)c2c1`, the Potency was 42.3 µM (active).
Turning to `CCOC(=O)c1c(C)[nH]c(C)c1C(=O)COC(=O)/C=C/c1cccc([N+](=O)[O-])c1`, the max response, negative = inhibition is 1.23% (inactive).
In the case of `C[C@H](CO)N1C[C@H](C)[C@@H](CN(C)S(=O)(=O)c2ccc(F)cc2)OCc2cnnn2CCCC1=O`, the max response, negative = inhibition was -19.3% (inactive).
Same read-out and setting: the same measure for `Cc1cccc(S(=O)(=O)N(C)C[C@@H]2OCc3cnnn3CCCC(=O)N([C@H](C)CO)C[C@@H]2C)c1`: -8.68% (inactive).
For `COc1ccc(NC(=O)N(C)C[C@@H]2OCc3cn(nn3)CCCC(=O)N([C@H](C)CO)C[C@H]2C)c(OC)c1`, the max response, negative = inhibition is -13% (inactive).
Still for that read-out and setting: the value for `COCCn1c(SCC(=O)Nc2ccc(F)cc2F)nc2c(c1=O)SCC2` was 10.8% (inactive).
As for `COc1ccc(-c2nc(SCC(=O)N3CCCC3)n[nH]2)cc1`, the max response, negative = inhibition was -1.92% (inactive).
On the same count and under the same terms, the same measure for `COc1cccc(-c2cnc3c(NC(C)=O)cc(-c4cc(F)ccc4OC)cn23)c1`: -5.58% (inactive).
